VLA-4 inh – inhibition in a human VLA-4 binding assay; P13612; VLA-4 expressing cells, ligand binding flow cytometry; inhibition, % (about 7 µM as worked out from the volumes in the protocol); hit rate 0.2% among 330,000; in the data active = inhibition above about 50%
JMJD2C inh – inhibitors of human GASC-1 (JMJD2C) demethylase | Q9H3R0 | GST-JMJD2C(1-420) H3K9me3 demethylation, DELFIA europium | inhibition, % at 2.35 µM | hit rate 0.069% among 330,000;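 active = more than half of a compound's replicate wells show inhibition beyond 50%, single wells judged on their own value; inconclusive = some, but no more than half, of replicates pass 50% inhibition; inactive = no replicate passes 50% inhibition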;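 note: signal counts dimethyl H3K9 product captured on neutravidin plate; 0% = median of DMSO wells and 100% = 0.3 times that DMSO median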
Target sequence (Q9H3R0 1-420 limits assumed): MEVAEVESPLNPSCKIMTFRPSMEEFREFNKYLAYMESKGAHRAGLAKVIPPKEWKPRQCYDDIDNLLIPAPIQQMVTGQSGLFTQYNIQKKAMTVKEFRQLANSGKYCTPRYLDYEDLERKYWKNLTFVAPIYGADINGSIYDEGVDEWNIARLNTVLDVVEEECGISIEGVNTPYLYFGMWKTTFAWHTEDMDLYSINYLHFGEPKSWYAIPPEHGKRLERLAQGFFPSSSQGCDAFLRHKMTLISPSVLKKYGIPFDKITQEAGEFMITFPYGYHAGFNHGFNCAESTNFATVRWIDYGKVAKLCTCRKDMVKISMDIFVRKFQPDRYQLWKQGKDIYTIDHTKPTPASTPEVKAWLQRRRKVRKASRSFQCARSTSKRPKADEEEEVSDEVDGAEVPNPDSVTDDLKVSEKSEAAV
PolyA inhibitor – inhibitors of polyadenylation in S. cerevisiae. AID 1875. S. cerevisiae SKY197-pL101 polyadenylation reporter, beta-gal luminescence; efflux-impaired pdr1/pdr3 knockout yeast; score 100 = 6 SD above DMSO. hit rate 0.02% among 300,000. activity score, % at 12 µM;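 active = lowest replicate activity score at least 50, where 100 means six control SD above control mean; inconclusive = lowest score under 50 but half or more replicates reach 50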;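 note: yeast exposed to compound for 9 h at 30 °C; higher score means more reporter readthrough which indicates perturbed polyadenylation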
ABCB6 inh 2 – blocks the human ABCB6 transporter | hit rate 0.19% among 360,000 | fluorescence ratio to DMSO, % at 10 µM | K562-ABCB6 porphyrin accumulation, flow cytometry, 1 h; hits give low values | AID 602162;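 active = fluorescence ratio to DMSO below 75%, the collection mean minus 3 SD; inconclusive = too few cells collected in the well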;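 note: signal is porphyrin accumulated inside mitochondria; 100% equals median channel fluorescence of DMSO control wells; lower ratio means ABCB6 inhibition with less porphyrin fluorescence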
* hit, by the source's call; i = inactive; u = inconclusive; x = no result shown. A selection: hits, their analogues and other compounds. The true share with any hit is near 0.44%.

SMILES	VLA-4 inh	JMJD2C inh	PolyA inhibitor	ABCB6 inh 2
C/C(=N\NC(=O)COc1ccc(C)cc1[N+](=O)[O-])c1cccs1	-1	6	98*	96
Clc1ccc(N=c2ssnc2Cl)nc1	34	54*	-99	99
Fc1ccc(NC(=S)NCc2ccccc2Cl)cc1	8	5	-9	62*
Cc1nc2ccc(C(=O)N/N=C/c3cc([N+](=O)[O-])ccc3O)cc2[nH]1	0	58*	8	103
O=C(NCc1ccccn1)c1cn(Cc2ccccc2)nn1	-5	64*	15	94
Cn1cc(-c2cccc3nncn23)cn1	x	x	x	93
CCCc1nc2oc3c(NCC(C)O)ncnc3c2c2c1CCCC2 (stereo not drawn)	-7	-38	13	89
CCOC(=O)c1c(NC(=O)COC)sc2c1CCCC2	2	1	-21	91
CCNC(=S)NC(=NCc1cccnc1)Nc1nc(C)cc(C)n1	-8	76*	0	94
c1ccn2c(SCc3cn4ccsc4n3)nnc2c1	3	51*	3	89
O=C(CCN1C(=O)/C(=C/c2ccccc2F)SC1=S)NCCCn1ccnc1	6	-3	-9	98
O=C(NCc1ccccn1)c1ccco1	3	4	-14	100
COc1ccccc1C1CC(=O)Nc2cc(C)c(C)cc21 (stereo not drawn)	6	-3	-17	93
Cc1cc(N2C(=O)C(=O)/C(=C(/O)c3ccc(F)cc3)C2c2cccc(Br)c2)no1 (stereo not drawn)	-20	56*	17	92
Nc1nnc(SC2CC(=O)N(c3ccccc3)C2=O)s1 (stereo not drawn)	-3	57*	-4	95
Cc1ccc(NC(=O)/C=C/c2cccs2)c([N+](=O)[O-])c1	7	56*	-21	97
NC(CC(=O)O)c1ccc(Br)cc1 (stereo not drawn)	4	-7	-12	100
Cc1oc2c(c1C(=O)Nc1cccc3ccccc13)CCCC2	6	-5	-13	87
Nc1ccc(O)c(C(=O)O)c1	51*	-19	-22	x
CSc1ccccc1C(=O)Nc1ccc(C)c(C)c1	4	102*	1	92
Cc1nc2ccc(C(=O)N/N=C/c3ccccc3O)cc2[nH]1	0	-23	-6	96
CC(=O)N1CCN(C(=S)NCc2ccccc2)CC1	54*	4	12	99
Cc1nc2ccc(NC(=O)Cc3ccc4c(c3)OCCO4)cc2s1	10	4	84*	86
COC(=O)c1sccc1-c1ccc(/C=N/OC(=O)c2ccccc2)o1	4	6	11	54*
CCOc1ccc(NC(=O)CN(C)CC(=O)Nc2cc(Cl)ccc2C#N)cc1OCC	-1	60*	16	90
SMILES	VLA-4 inh	JMJD2C inh	PolyA inhibitor	ABCB6 inh 2
CCOC(=O)C1CCN(c2c(NCCCN(C)C3CCCCC3)c(=O)c2=O)CC1	-10	9	-5	105
Nc1nnc(CC(=O)N/N=C/c2cc([N+](=O)[O-])cc(Br)c2O)s1	6	10	x	97
COc1ccc(N2CSC3=C(C#N)C(c4cc(OC)ccc4OC)CC(=O)N3C2)c(OC)c1 (stereo not drawn)	-29	1	-5	74*
N#C/C(=C\c1ccc([N+](=O)[O-])o1)c1nc2ccccc2[nH]1	i	5	711*	x
COc1ccc(CN2CCCCC2C)c(C)c1C (stereo not drawn)	15	50*	-9	103
COc1ccc(NC(=O)c2cc(C3CCCCN3C(=O)c3ccc(C#N)cc3)on2)c(C)c1 (stereo not drawn)	x	x	x	100
O=C(c1ccc(Cn2cc(Br)cn2)o1)N1N=C(C(F)F)CC1(O)C(F)F (stereo not drawn)	11	0	4	99
O=C(Cc1c(F)cccc1Cl)Nc1cc(S(=O)(=O)N2CCOCC2)ccc1N1CCOCC1	x	x	x	101
COc1cccc(-c2cc(C(=O)N3CCN(c4ncccn4)CC3)c3ccccc3n2)c1	6	-7	5	99
CC(C)(C)OC(=O)N[C@@H](C(=O)OC(C)(C)C)c1ccccc1	1	x	x	92
CCOc1cc(NC(=S)NCCOC)c(OCC)cc1NC(=O)c1cccs1	4	69*	-12	x
Cc1cccc([C@@H](NC(=O)OC(C)(C)C)C(=O)OC(C)(C)C)c1	19	-1	x	68*
CCN(CC(=O)NCc1cccs1)S(=O)(=O)c1ccc(F)cc1	1	1	11	93
COc1ccc(OCC(=O)N/N=C/C(C)=C/c2ccco2)c(Br)c1	3	67*	9	102
CCOc1ccccc1C1CC(=O)Nc2cc3c(cc21)OCCO3 (stereo not drawn)	0	9	-1	97
COc1ccc(NC(=O)CCNS(=O)(=O)c2ccc3[nH]c(=O)oc3c2)cc1Cl	28	1	5	105
O=C1c2ccccc2C(=O)N1CCc1csc(-c2cccc(Cl)c2)n1	-1	0	-13	95
CCCCS(=O)(=O)/C=C\C=C/S(=O)(=O)CCCC	28	2	-15	69*
COc1ccc(-n2cc(CNCCc3cscn3)c(-c3ccccc3Cl)n2)cc1	7	51*	15	x
COc1ccc2nc(NC(=O)CSc3nnc(C)n3N)sc2c1	-6	10	-14	99
COc1ccc(C(=O)COC(=O)Cc2c[nH]c3ccccc23)c(OC)c1	-3	-4	11	103
O=C(O)CCC1c2cc3c4cc2OC2Oc5cc6c(cc51)C(CCC(=O)O)c1cc5c7cc1OC(O6)c1cc6cc(c1)Oc1cc(cc(C(=O)O)c1)Oc1cc8cc(c1)C(Oc1cc(c(cc1C5CCC(=O)O)C3CCC(=O)O)OC(O4)c1cc(cc(c1)Oc1cc(cc(C(=O)O)c1)O8)Oc1cc(cc(C(=O)O)c1)Oc1cc(cc2c1)Oc1cc(cc(C(=O)O)c1)O6)O7 (stereo not drawn)	-4	101*	13	x
C#CCOCCOCCOCCNc1nc(N2CCN(C(=O)CCCCCCCCCCNC(=O)[C@H](CO)n3cc(CCCSC)nn3)CC2)nc(N2CCN(C(=O)CCCCCCCCCCNC(=O)[C@H](CCCN=C(N)N)n3cc(C[C@@H](C)CC)nn3)CC2)n1	-9	57*	x	87
C=CCn1c(N)c(-c2nc3ccccc3n2C)sc1=S	-33	50*	-13	92
Cc1c(NC(C)c2ccccc2O)c(=O)n(-c2ccccc2)n1C (stereo not drawn)	0	6	23	54*
SMILES	VLA-4 inh	JMJD2C inh	PolyA inhibitor	ABCB6 inh 2
O=C(COC(=O)c1ccco1)NNC(=O)c1ccc(Cl)cc1	6	81*	x	95
Cn1c(=O)c2c(ncn2CC(=O)OCc2ccccc2)n(C)c1=O	2	-1	-8	103
Cc1nc2ccc(NC(=O)COc3ccccc3C)cc2s1	22	65*	-1	95
Cc1[nH]ccc(=O)c1OCc1c(F)cccc1Cl	3	-3	22	105
CC(C)c1ccc(C2NC(=S)NC3=C2C(=O)CCC3)cc1 (stereo not drawn)	0	-9	17	69*
CC(=NCCc1ccccc1)C1=C(O)CSC1=O	-3	-2	-1	74*
Cc1cccc(NC(=O)COC(=O)CCCC2=NS(=O)(=O)c3ccccc3N2)c1	5	9	1	103

Bioassay records from PubChem BioAssay.
